# Pol kappa inh – blocks human DNA polymerase kappa activity; Q9UBT6; Potency, µM (titrated, usually from 107 µM), for inactives: top-dose activity, negative = inhibition, usual class: inhibitors; purified Pol kappa, fluorescent DNA synthesis assay, 10 min; actives 0.53% (n = 400,000); note: potency is the fitted concentration of half-maximal effect; % is set by controls: 0 for no effect and ±100 for the full control effect
#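 50 nM final substrate added after 15 min RT preincubation of 10 nM Pol kappa with compound; fluorescence read at 0 and 10 min.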
# Pol eta inh – blocks human DNA polymerase eta activity; Q9Y253; recombinant Pol eta, fluorescent DNA replication assay; Potency, µM (highest dose often 114 µM), for the others: at the highest dose activity change, negative = inhibition, most hits filed as inhibitors; actives 1.2% (n = 390,000); AID 588591; note: potency is the fitted concentration of half-maximal effect; % is set by controls: 0 for no effect and ±100 for the full control effect
#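 Pol eta (10 nM) was preincubated with compounds for 15 min at room temperature, after which fluorescent replication substrate (50 nM final) was added to start the reaction. Fluorescence was read kinetically at 0 and 10 min.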
# ALOX12 inh – blocks human arachidonate 12S-lipoxygenase | P18054 | purified 12hLO, xylenol orange hydroperoxide absorbance | Potency, µM (titrated, usually from 108 µM), for the others: at the highest dose activity change, negative = inhibition, actives largely listed as inhibitors | actives 1.1% (n = 580,000) | AID 1671190; note: potency is the fitted concentration of half-maximal effect; % is set by controls: 0 for no effect and ±100 for the full control effect
#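 Purified human 12hLO (150 nM final) in 25 mM Hepes, 0.01% Triton X-100, pH 7.0 was preincubated 15 min at room temperature with compound. Then 40 uM arachidonic acid was added, 30 min. Hydroperoxide was read by Fe-XO absorbance ratio 573/405 nm.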
# POLI inh – DNA polymerase iota (human) inhibition; Pol iota fluorescent replication assay, 10 min; Potency, µM (doses to about 115 µM), inactives show at the highest dose activity, negative = inhibition, hits mostly inhibitors; Q9UNA4; actives 1% (n = 390,000); note: potency is the fitted concentration of half-maximal effect
#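 Fluorescent replication assay read twice, at 0 min and 10 min after adding 50 nM (final) substrate. Enzyme (10 nM) and compounds were first incubated 15 min at room temperature; enzyme-free buffer wells were negative controls.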
# PI5P4Ka inh – inhibitors of human PI5P4K alpha; actives 1.2% (n = 330,000); max response, %; AID 652105; PI5P4Kalpha enzyme, ADP-Glo luminescence, 60 min; active compounds read low; P48426; active = max response of -50% or lower; inconclusive = between -30% and -50%; inactive = -30% or higher; note: value at the top dose of about 77 µM; % is set by controls: 0 for no effect and ±100 for the full control effect
# Target sequence (P48426 whole entry, looked up): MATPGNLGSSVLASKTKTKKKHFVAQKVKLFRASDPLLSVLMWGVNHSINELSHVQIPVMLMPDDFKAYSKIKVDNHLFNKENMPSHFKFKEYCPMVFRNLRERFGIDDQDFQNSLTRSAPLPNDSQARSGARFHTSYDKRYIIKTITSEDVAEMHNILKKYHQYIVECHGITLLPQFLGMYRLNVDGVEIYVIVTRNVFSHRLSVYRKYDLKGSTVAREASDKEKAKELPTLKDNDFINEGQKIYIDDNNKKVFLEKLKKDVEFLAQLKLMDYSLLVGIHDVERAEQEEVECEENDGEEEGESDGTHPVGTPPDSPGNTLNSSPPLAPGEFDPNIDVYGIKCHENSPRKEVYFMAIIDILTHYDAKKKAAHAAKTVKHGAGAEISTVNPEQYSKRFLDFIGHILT
#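 Luminescence from ADP-Glo served as readout of PI5P4Kalpha activity in a qHTS format. Reaction: enzyme, substrate, compound, ATP at 5 microM final, 60 min at RT.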
# Pol beta inh – DNA polymerase beta (human) inhibition. actives 1.3% (n = 340,000). Potency, µM (series often up to 114 µM), without a hit: at the top dose activity change, negative = inhibition, actives largely listed as inhibitors. Pol beta primer extension/strand displacement, fluorescence kinetic; note: potency is the fitted concentration of half-maximal effect; % is set by controls: 0 for no effect and ±100 for the full control effect
#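 Curves were derived by four-parameter Hill fits of normalized qHTS data. The kinetic fluorescent primer-extension read was taken at 0 and 10 min after 50 nM substrate, following a 15 min room-temperature preincubation of 10 nM enzyme with compounds.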
# Active calls of the source: *; u = inconclusive; x = not tested or not shown; ! = not active in a repeat; [ ] = dose if it differs, or a comment. Only some compounds are listed: those with a hit (about 2.9% of all), similar ones and a draw of the others. Unless noted, calls come from the whole dose curve; as a rule, active = well fitted inhibition curve with a large enough effect; inconclusive = small, poorly fitted or top-dose-only effect, or another doubt; inactive = no such curve, though single readings can be large or run the other way.
SMILES,Pol kappa inh,Pol eta inh,ALOX12 inh,POLI inh,PI5P4Ka inh,Pol beta inh
CC(C)(C)OC(=O)NCCNC(=O)c1cc2ccccc2[nH]1,x,x,0%,x,x,x
Cc1cccc(C(=O)NC(=S)NNC(=O)c2ccccc2Cl)c1,-13%,-17%,40µM*,9%,-10,6%
O=C(Cc1n[nH]c(=O)[nH]c1=O)N/N=C/c1cccc(Cl)c1,u,-15%,3%,89µM*,2,0%
Cc1ccc(C(=O)OCC(=O)Nc2sc3c(c2C#N)CCCC3)cc1NC(=O)c1ccco1,-11%,u,35µM*,u,u,-1%
CCCCC1=CC2=CC(=O)C(C)(OC(=O)CC)C(=O)C2=CN1CCc1ccc(Br)cc1 (centres undefined),-3%,-12%,40µM*,49%,-22,u
Cc1n[nH]c(C)c1/C=C/C(=O)c1ccc(Br)cc1,x,x,46%,x,x,x
Cc1oc(-c2ccc(Cl)cc2)nc1CS(=O)CC(=O)NCc1ccccc1Cl (centres undefined),x,x,-20%,x,x,x
Cc1cc2c(NC(=O)CC(C)(C)CC(=O)O)cccc2nn1,u,28µM*,12%,20µM*,-12,-1%
O=C(c1ccc2ncsc2c1)N(Cc1ccc(F)cc1)C1CC1,x,x,-18%,x,x,x
O=C(Nc1ccc2c(c1)OCO2)c1cc2nc(C3CC3)cc(C(F)(F)F)n2n1,-18%,u,14%,u,x,40µM*
O=c1cc(C2=CCOCC2)oc2c(-c3cccc4[nH]ccc34)nccc12,x,x,35µM*,x,x,x
COc1ccc(/C=C/c2ccc3ccccc3[n+]2C)cc1OC,u,-2%,x,-87%,-2,28µM*
Cc1cc(=O)oc2cc(OCC(=O)c3ccc4c(c3)NC(=O)CO4)ccc12,-15%,u,u,3.2µM*,2,u
O=C(Nc1ccc(Cl)cc1Cl)C1CCCN(c2ncnc3nc[nH]c23)C1 (centres undefined),x,x,-4%,x,x,x
Cc1c(CCC(=O)NC2Cc3ccccc3C2)c(=O)oc2cc(O)ccc12,x,x,0%,x,x,x
COc1cccc(CN(C)C(=O)c2ccc3nccnc3c2)c1,-27%,13µM*,0%,u,u,40µM*
CCc1ccccc1NC(=S)/N=C(\N)Nc1nc(C)c2cc(C)ccc2n1,8%,-4%,35µM*,3%,11,0%
O=C(O)CSc1c2c(nc3cc(C(=O)Nc4ccc(F)c(Cl)c4)ccc13)CCC2,u,u,u,50µM*,x,u
COc1ccc(-n2c(-c3ccc(Cl)cc3Cl)n[nH]c2=S)c(OC)c1,0%,-19%,u,57%,-64*,49%
O=C(O)c1cnn2c1C(=O)N(Cc1cccs1)CC2,7%,32µM*,-15%,9%,1,20µM*
CC1CCCN(C(=O)c2ccc(CN(c3ccccc3)S(C)(=O)=O)cc2)C1 (centres undefined),x,x,-8%,x,x,x
CC(=O)N1CCc2cc(Br)cc(S(=O)(=O)N3CCC(C(=O)Nc4ccc(C(C)C)cc4)CC3)c21,u,-11%,0%,35µM*,x,0%
N#CCSc1ncnc2sc3c(c12)CCC3,u,89µM*,26%,u,u,u
O=C(Nc1c(-c2ccccc2)[nH][nH]c1=O)c1ccc2c(c1)OCO2,x,x,-2%,x,2,x
O=C1C(n2cccc2)c2ccccc2N1Cc1ccc(C(F)(F)F)cc1 (centres undefined),x,x,-23%,x,x,x
SMILES,Pol kappa inh,Pol eta inh,ALOX12 inh,POLI inh,PI5P4Ka inh,Pol beta inh
Cc1ccc(NC(=S)/N=C(\N)Nc2nc(C)c3cc(C)ccc3n2)c(C)c1,-8%,-10%,u,11%,10,3%
Cc1ccc(OCCn2nnc3sc4c(c3c2=O)CCC(C(C)(C)C)C4)cc1 (centres undefined),-13%,x,-23%,-11%,x,22µM*
CN(C)S(=O)(=O)c1cccc(NC(=S)NNC(=O)c2cc3ccccc3cc2O)c1,-12%,-15%,35µM*,32%,-60*,x
Cc1ccccc1NC(=O)CSc1nc2ccccc2c2nc(CCn3c(C)nc4ccccc43)nn12,-1%[60.1 µM],-10%,u,16%,x,-15%
Cc1cc(NS(=O)(=O)c2ccc(Nc3nc(-c4ccc(C)c(C)c4)cs3)cc2)no1,-5%,u,4.5µM*,-15%,u,u
CCCCN(CC)c1ccc(NS(=O)(=O)c2ccc3c(c2)CCCC3)cc1C(=O)O,x,x,1.6µM*,x,x,x
COc1ccc(O)c(C=Nc2cc(NC(C)=O)c(Cl)cc2Cl)c1,-13%,-4%,-22%,27%,1,9%
Cc1cc(Cl)ccc1NC(=O)CCC(=O)N/N=C/c1cc([N+](=O)[O-])ccc1O,4%,-9%,-16%,49%,0,2%
COc1cc(CN2CCCCCC2c2cccc(F)c2)ccc1OCC(N)=O (centres undefined),x,x,0%,x,x,x
O=C(Cc1c[nH]c2ncc(-c3cccc(Cl)c3)cc12)NCc1cccnc1,x,x,7%[176 µM],x,x,x
CC(OC(=O)c1ccc(-n2cnnn2)cc1)C(=O)Nc1ccc(F)c(F)c1F (centres undefined),u,56µM*,-4%,40µM*,0,x
Cc1ccc(NC(=O)Cn2nnc(C(=O)NCCc3ccccc3)c2N)cc1C,u,-24%,0%,89µM*,x,u
COc1ccc(N2C(=O)C(CC(N)=O)N(NC(=O)CCc3ccccc3)C2=O)cc1 (centres undefined),6%,-10%,-21%,15%,3,22µM*
O=C1CCCC2=C1C(c1ccc(OCc3ccc([N+](=O)[O-])cc3)c(Cl)c1)C1=C(CCCC1=O)O2,x,x,-3%,x,x,x
COc1cc(/C=N/NC(=O)c2ccncc2)cc(OC)c1OC,-5%,-7%,5%,10%,5,-26%
CC(=O)Cn1nnc2sc3c(c2c1=O)CCC(C(C)(C)C)C3 (centres undefined),-18%,-10%,-1%,65%,-10,15%
Cn1c(-c2ccccc2)c(/C=N/NC(=O)c2cccnc2)c2ccccc21,-26%,-18%,15%,21%,-7,56µM*
CN1/C(=C/c2cccc[n+]2CCO)Sc2ccccc21,8%,-13%,45µM*,45%,-8,u
CN(C)c1ccc(-c2cc(N(C)Cc3ccco3)ncn2)cc1,-2%[60.1 µM],x,-24%,x,x,x
Clc1ccccc1-c1cncnc1NCc1cccs1,4%[60.1 µM],x,35µM*,x,x,x
Cc1ccc(NC(=O)CN(C)C(=O)c2cccc(S(=O)(=O)NCC3CCCO3)c2)cc1 (centres undefined),x,x,0%,x,x,x
CCCOc1ccc(-c2[nH]nc3c2C(c2cc(OC)c(OC)c(OC)c2)C(C#N)=C(N)O3)cc1 (centres undefined),x,x,15%,x,x,x
OC(CNCCc1ccc(C(F)(F)F)cc1)COC(c1ccccc1)c1ccccc1 (centres undefined),-17%,u,14µM*,u,5,-24%
COc1cccc(-c2nc(-c3nc4ccccc4s3)cs2)c1OC,x,x,5µM*,x,x,x
Cc1ccc(SCc2ccc(C(=O)Nc3ccc(C)cc3C)cc2)cc1,x,x,-29%,x,x,x
O=C(COC(=O)c1ccc([N+](=O)[O-])s1)Nc1ccccc1,-3%,u,-27%,89µM*,-7,6.3µM*
COC(=O)c1ccc(CNC(=O)c2ccc3c(c2)CCCC3)cc1,x,x,-14%,x,x,x
CCc1ccc(NS(=O)(=O)c2ccc3[nH]cc(C(=O)N4CCCCCC4)c(=O)c3c2)cc1,-31%,-3%,u,u,x,u
